Results published in PubChem BioAssay.
For part of these data: Results with a measured potency or affinity are listed apart. Activity calls are given as the source filed them.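 The calls were made as follows, unless noted: active = dose curve with midpoint inside tested range, moderate steepness, plateau gap beyond fit error, low compound glow and bead-link interference; inactive = the rest.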

How the values were obtained:
[1] = target: Cell division control protein 42 homolog (Homo sapiens) (UniProt P60953); assay: inhibition of fluorescent GTP binding to constitutively active Cdc42 – biochemical, multiplex bead flow cytometry, Bodipy-FL-GTP, dose response (AID 1333;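 active = fitted half-maximal concentration within the tested dose range, moderate curve steepness, a statistically real signal drop, and little compound fluorescence or tag-binding interference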)
Sequence of Cell division control protein 42 homolog (Homo sapiens) (P60953 whole entry, looked up): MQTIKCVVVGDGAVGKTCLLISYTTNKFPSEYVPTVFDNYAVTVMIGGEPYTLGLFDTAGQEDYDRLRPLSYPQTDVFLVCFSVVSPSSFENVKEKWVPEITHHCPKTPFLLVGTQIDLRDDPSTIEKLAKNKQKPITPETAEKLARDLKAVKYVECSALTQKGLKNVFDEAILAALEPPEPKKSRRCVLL

[2] = target: Cell division control protein 42 homolog (Homo sapiens) (UniProt P60953); assay: inhibition of fluorescent GTP binding to wildtype Cdc42 – biochemical, multiplex bead flow cytometry, Bodipy-FL-GTP, dose response (AID 1334;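 active = fitted half-maximal concentration within the tested range, moderate curve steepness, significant signal drop, and little compound fluorescence or bead-linkage interference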); conditions: bead-based flow cytometry, Bodipy-FL-GTP binding to GST-Cdc42; at 100 µM (top of the series) unless noted
[3] = target: GTPase HRas (Homo sapiens) (UniProt P01112); assay: Ras wt fluorescent GTP loading blockade – biochemical, wildtype, multiplex bead flow cytometry, dose response (AID 1335;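 active = fitted half-maximal concentration within 10 nM to 100 µM, steepness 0.5 to 2, significant signal drop, low assay interference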); conditions: bead-based flow cytometry, Bodipy-GTP binding to GST-Ras; at 100 µM (top of the series) unless noted
Sequence of GTPase HRas (Homo sapiens) (P01112 whole entry, looked up): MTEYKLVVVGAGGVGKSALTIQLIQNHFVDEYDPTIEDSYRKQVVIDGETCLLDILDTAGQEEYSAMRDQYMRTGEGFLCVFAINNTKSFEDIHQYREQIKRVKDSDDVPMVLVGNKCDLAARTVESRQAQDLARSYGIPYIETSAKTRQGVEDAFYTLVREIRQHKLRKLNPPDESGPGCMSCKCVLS

[4] = tested on: Ras-related protein Rab-7a (dog), GTP binding; assay: blockers of fluorescent GTP binding to Rab7 – biochemical, wildtype, multiplex bead flow cytometry, dose response (AID 1336; call rule not given here)
[5] = target: Ras-related C3 botulinum toxin substrate 1 (Homo sapiens) (UniProt P63000); assay: inhibition of wildtype Rac1 nucleotide loading – biochemical, multiplex bead flow cytometry, dose response (AID 1340); conditions: GST-Rac1 beads, Bodipy-FL-GTP binding; at 100 µM (top of the series) unless noted
[6] = target: GTPase HRas (Homo sapiens) (UniProt P01112); assay: blockade of GTP loading onto mutant Ras – biochemical, activated mutant, multiplex bead flow cytometry, dose response (AID 1341;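 active = dose-response curve with midpoint inside the tested range, moderate steepness, significant amplitude and little compound fluorescence or bead-attachment interference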;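 also: GST-tagged constitutively activated Ras mutant immobilized on beads and multiplexed with other GTPases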)

SMILES | outcome [1] | fluorescence, percent of control (lower = inhibition) [2] [%] | GTP binding, percent of control [3] [%] | outcome [4] | GTP binding signal, raw median fluorescence (lower = inhibition) (MCF (arbitrary fluorescence units)) [5] | outcome [6]
O=C(O)C1C2C=CC(C2)C1C(=O)N1CCOCC1 (stereo unspecified) | inactive | 53.2 | 66.4 | inactive | 216 | inactive
CC1=C(C#N)c2nc(N)c(C#N)c(C)c2/C1=C\c1ccc(-c2ccccc2C(=O)O)o1 | inactive | 30.1 | 74.4 | inactive | 159 | inactive
COc1ccc(-c2nn3c(-c4ccccn4)nnc3s2)cc1OC | inactive | 43 | 52.9 | inactive | 137 | inactive
O=[N+]([O-])c1cc(Cc2ccccc2)cc(C=Nc2ccc(N3CCOCC3)cc2)c1O | inactive | 45.1 | 65.5 | inactive | 0 | inactive
CN1CCN(S(=O)(=O)c2cccc(C(=O)Nc3sc4c(c3C(N)=O)CCCC4)c2)CC1 | inactive | 43.6 | 57.3 | inactive | 150 | inactive
O=C1c2ccccc2-n2c1nc1ccccc1c2=O | inactive | 35.1 | 78.8 | inactive | 204 | inactive
O=C(c1n[nH]c(=O)c2ccccc12)N1CCN(C2c3ccccc3-c3ccccc32)CC1 | inactive | 87 | 156 | inactive | 175 | inactive
Cc1[nH]c2ccccc2c1C(=O)CNc1nccs1 | inactive | 50.6 | 58 | inactive | 0 | inactive
Cc1ccc(-c2nnc(-c3ccccc3S(=O)(=O)Cc3ccc(Cl)cc3)o2)cc1 | inactive | 90.3 | 165 | inactive | 184 | inactive
CCNC(=O)c1cc2c(=O)n3cccc(C)c3nc2n(CCc2ccccc2)c1=N | inactive | 74 | 113 | inactive | 126 | inactive
COC(=O)c1cn(CCOc2ccc(C)cc2)c2ccccc12 | inactive | 37 | 84.4 | inactive | 175 | inactive
CCOC(=O)c1c(-c2ccccc2)csc1NC(=O)/C(C#N)=C/c1ccc(O)c(OC)c1 | inactive | 79.7 | 85 | inactive | 233 | inactive
COc1ccccc1OCCn1cc(C(=O)O)c2c(C)cccc21 | inactive | 56.8 | 202 | inactive | 55.3 | inactive
Nc1c(S(=O)(=O)c2cccc(Cl)c2)c2nc3ccccc3nc2n1/N=C/c1ccc(O)c(O)c1 | inactive | 54.4 | 91.7 | inactive | 99.4 | inactive
Nc1nc2c(c(=O)[nH]1)C(c1cccc3ccccc13)C1=C(N2)c2ccccc2C1=O (stereo unspecified) | inactive | 31 | 75.5 | inactive | 204 | inactive
C=CCN1C(=O)/C(=C/c2ccc(N(C)C)cc2)S/C1=N\c1nnc(CC)s1 | inactive | 74.8 | 90.2 | inactive | 231 | inactive
Cn1cc([C@@H]2C[C@H]3CN(Cc4cccc(Cl)c4)C(=O)[C@]34CCCN24)c2ccccc21 | inactive | 61.3 | 111 | inactive | 276 | inactive
Cc1ccc(-n2c3nc(=O)[nH]c(=O)c-3cc3cc([N+](=O)[O-])ccc32)cc1 | inactive | 34.4 | 71 | inactive | 103 | inactive
O=C(Nc1ccc2nc(-c3cccs3)[nH]c2c1)c1cccs1 | inactive | 30.4 | 68.4 | inactive | 184 | inactive
CCOc1cc(/C=N/Nc2nncc(-c3ccccc3)n2)ccc1O | inactive | 37.4 | 75.5 | inactive | 160 | inactive
CCn1c(SCC(=O)O)nnc1-c1cc2c(C)nn(-c3ccccc3)c2s1 | inactive | 25.1 | 64.4 | inactive | 128 | inactive

SMILES | outcome [1] | fluorescence, percent of control (lower = inhibition) [2] [%] | GTP binding, percent of control [3] [%] | outcome [4] | GTP binding signal, raw median fluorescence (lower = inhibition) (MCF (arbitrary fluorescence units)) [5] | outcome [6]
CCCNC(=O)C(=O)NCc1ccccn1 | inactive | 41.2 | 91.1 | inactive | 323 | inactive
Cc1c(C(=O)N/N=C/c2ccc(-c3ccccc3[N+](=O)[O-])o2)sc(N)c1C#N | inactive | 37.4 | 49.1 | inactive | 157 | inactive
CCn1cc(C(=O)O)c(=O)c2cc(F)c(N/N=C/c3ccccc3)cc21 | inactive | 45.9 | 58.9 | inactive | 144 | inactive
CCCC(=O)c1ccc(N2CCOCC2)c(F)c1 | inactive | 48.4 | 65.7 | inactive | 212 | inactive
C=CCNC(=O)c1cc2c(=O)n3cc(C)ccc3nc2nc1NCC1CCCO1 (stereo unspecified) | inactive | 51.6 | 58.6 | inactive | 226 | inactive
COc1ccc(N(CC(=O)Nc2cccc(C)c2C)S(=O)(=O)c2c(C)n[nH]c2C)cc1 | inactive | 33.4 | 74.3 | inactive | 170 | inactive
Cc1nc2cccc(C)n2c(=O)c1Cl | inactive | 38.6 | 83.8 | inactive | 255 | inactive
Cc1ccc(-c2csc3nc4c5ccccc5c(NCCCN(C)C)nn4c(=O)c23)cc1 | inactive | 61.7 | 96.5 | inactive | 192 | inactive
Cc1sc2ncnc(Sc3ccccc3C(=O)O)c2c1C | inactive | 103 | 117 | inactive | 84.4 | inactive
O=c1/c(=C/c2ccc(CNS(=O)(=O)c3ccccc3)o2)sc2n1CCN=2 | inactive | 29 | 63.2 | inactive | 119 | inactive
CSc1nnc(C)c(/C=C/Nc2ccc(C)cc2)n1 | inactive | 74.9 | 144 | inactive | 155 | inactive
COc1cccc(-n2nc3c(=S)[nH]nc(C)c3c2C)c1 | inactive | 50.1 | 63.5 | inactive | 199 | inactive
COc1ccc(OC)c(CCNCc2ccc(C(=O)O)s2)c1 | inactive | 58.4 | 82.2 | inactive | 35.9 | inactive
COc1ccc(C2=Nn3c(nnc3-c3ccccn3)SC2)cc1OC | inactive | 34 | 44.4 | inactive | 112 | inactive
Nc1nc(N)c2sc3nc4c(cc3c2n1)CCC4 | inactive | 89.1 | 126 | inactive | 136 | inactive
O=C(CSc1ncnc2scc(-c3ccccc3)c12)N1CCN(Cc2ccc3c(c2)OCO3)CC1 | inactive | 45.2 | 63.6 | inactive | 196 | inactive
CCc1ccc(NC(=O)c2cc3c(C)nc4ccccc4c3o2)cc1 | inactive | 51.4 | 93.2 | inactive | 261 | inactive
Cc1cc(C)cc(C(=O)N(NC(=O)Nc2ccc(Cl)cc2)C(C)(C)C)c1 | inactive | 94.9 | 150 | inactive | 186 | inactive
Cn1c(SCC(=O)Nc2cc(C(C)(C)C)nn2-c2ccccc2)nc2ccccc21 | inactive | 46.2 | 64.7 | inactive | 0 | inactive
COc1ccc(N/C=C/c2nc(SC)nnc2C)cc1 | inactive | 31.3 | 72.4 | inactive | 183 | inactive
COc1cccc(N2CCN(C(=O)c3cccn4c(=O)c5c(C)c(C)sc5nc34)CC2)c1 | inactive | 32.1 | 72.9 | inactive | 163 | inactive

SMILES | outcome [1] | fluorescence, percent of control (lower = inhibition) [2] [%] | GTP binding, percent of control [3] [%] | outcome [4] | GTP binding signal, raw median fluorescence (lower = inhibition) (MCF (arbitrary fluorescence units)) [5] | outcome [6]
COc1ccc(-c2cc(=O)c(C(=O)c3ccc(C)cc3)n[nH]2)cc1 | inactive | 35.8 | 80.8 | inactive | 317 | inactive
COc1ccc(/C=C2\SC(=S)N(CCCC(=O)NNC(=O)c3ccccc3O)C2=O)cc1 | inactive | 32.8 | 73.5 | inactive | 203 | inactive
Cc1nc2nc(SCC(=O)O)nn2c(C)c1Cc1c(F)cccc1Cl | inactive | 28.4 | 75.3 | inactive | 221 | inactive
O=C(N/N=C/c1ccc2nccnc2c1)c1cccc([N+](=O)[O-])c1 | inactive | 42.7 | 86.9 | inactive | 203 | inactive
O=C(CSc1ccc2nnc(-c3ccccn3)n2n1)Nc1ccc2c(c1)OCO2 | inactive | 39.5 | 53.4 | inactive | 120 | inactive
CC(=O)Nc1ccc(NC(=O)CCn2nnc3ccccc32)cc1 | inactive | 35.7 | 81.1 | inactive | 251 | inactive
COC(=O)c1ccc(/C=N/Nc2nc(-c3ccc(Cl)cc3Cl)cs2)cc1 | inactive | 39.1 | 81.6 | inactive | 242 | inactive
COc1cc([N+](=O)[O-])cc(/C=N/NC(=O)c2ccc(NC(=O)c3ccc(C)cc3)cc2)c1O | inactive | 33 | 77.6 | inactive | 226 | inactive
O=C(O)c1ccccc1NCc1ccc(Cl)cc1 | inactive | 79.2 | 95.6 | inactive | 50.2 | inactive
CCN1/C(=C/C=C/c2oc3ccc4ccccc4c3[n+]2CC)Oc2ccc3ccccc3c21 | inactive | 59.4 | 108 | inactive | 275 | inactive
Cc1cccc(OCC(=O)N/N=C/c2ccc3c(c2)OCO3)c1 | inactive | 34.8 | 89.5 | inactive | 256 | inactive
CCOC(=O)C1=NN(c2ccc(C)cc2)CC1C(=O)OC (stereo unspecified) | inactive | 41.5 | 86.3 | inactive | 244 | inactive
O=c1c2ccccc2nc2ccc(NCc3ccco3)nn12 | inactive | 31.4 | 71.8 | inactive | 196 | inactive
CCN(c1ccc(N=Cc2c(O)n(Cc3ccc(OC)cc3)c(=O)c3ccccc23)cc1)C(C)C | inactive | 154 | 196 | inactive | 452 | inactive
Cc1cc(-c2n[nH]c(=S)n2/N=C/c2cc([N+](=O)[O-])ccc2Cl)n[nH]1 | inactive | 40.4 | 54.8 | inactive | 105 | inactive
CS(=O)(=O)N1CCN(C(=O)C2c3ccccc3Oc3ccccc32)CC1 | inactive | 36.7 | 78.7 | inactive | 268 | inactive
O=C(CCNS(=O)(=O)c1cccc2nsnc12)N1CCN(c2ccccn2)CC1 | inactive | 52.4 | 64.7 | inactive | 203 | inactive
COc1ccccc1OCCn1cc(C(=O)O)c2cccc(C)c21 | inactive | 50.6 | 200 | inactive | 55.9 | inactive
COc1cc(/C=C/c2ccc3cccc([N+](=O)[O-])c3n2)ccc1OCC(=O)O | inactive | 32.7 | 76.2 | inactive | 160 | inactive
